SENP8 block-1 = blocks the human protease SENP8 | purified SENP8, Z-RLRGG-aminoluciferin cleavage, luminescence | inhibition, % at 10 µM | actives 1.2% (n = 330,000) | AID 2540; in the data active = inhibition above about 50%
PPC-1+TRAIL kill = kills PPC-1 cancer cells in the presence of TRAIL | PPC-1 cells + TRAIL, ATPLite viability luminescence | cell killing (% activity), % at 4 µM or 5 µM | actives 0.41% (n = 220,000);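 active = cell killing above 50% in the first pass at 4 µM, then a duplicate retest at 5 µM averaging 50% or more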
C8 TRAIL sens = caspase-8 TRAIL sensitization; NB7+C8 cells + TRAIL, ATPlite viability luminescence; inhibition (viability loss, TRAIL sensitization), % at 10 µM; actives 1% (n = 360,000); AID 624354;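 active = compounds causing at least 50% loss of cell viability in the single-dose screen, relative to plate controls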
SENP6 block = SENP6 protease inhibition | inhibition, % at 10 µM | Q9GZR1 | actives 1.8% (n = 330,000) | Recombinant SENP6 catalytic domain, aminoluciferin luminescence;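 active = inhibition above about 50% at the single tested dose, limit read from the data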
Target sequence (Q9GZR1 628-1112 limits assumed): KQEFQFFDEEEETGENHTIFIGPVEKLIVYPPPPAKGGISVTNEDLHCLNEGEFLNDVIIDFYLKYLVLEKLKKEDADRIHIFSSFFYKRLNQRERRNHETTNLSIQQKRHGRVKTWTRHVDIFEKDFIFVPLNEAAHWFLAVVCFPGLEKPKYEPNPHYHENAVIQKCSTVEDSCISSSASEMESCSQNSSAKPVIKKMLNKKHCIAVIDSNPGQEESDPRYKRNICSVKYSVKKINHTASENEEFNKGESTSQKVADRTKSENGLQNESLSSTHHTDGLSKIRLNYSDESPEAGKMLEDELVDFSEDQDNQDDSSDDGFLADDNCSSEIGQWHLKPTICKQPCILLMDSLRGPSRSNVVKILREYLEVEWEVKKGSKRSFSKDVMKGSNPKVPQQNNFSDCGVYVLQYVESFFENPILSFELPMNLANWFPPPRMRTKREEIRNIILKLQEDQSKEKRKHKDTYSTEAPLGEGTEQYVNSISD
SENP8 block-2 = inhibitors of human SENP8 protease. AID 602440. actives 0.64% (n = 360,000). recombinant SENP8, Nedd8 substrate fluorescence. inhibition, % at 20 µM; in the data active = inhibition mostly above about 40%, no sharp cut-off; inactive = mostly below about 27%
SENP7 inh = inhibitors of human SENP7 protease | actives 1.5% (n = 330,000) | AID 434973 | recombinant SENP7, Z-RLRGG-aminoluciferin luminescence, 40 min | inhibition, % at 5 µM;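 active = inhibition above about 50% at the single test dose, limit read from the data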
SENP8 conf = confirmation of human SENP8 protease inhibitors; shares compounds with SENP7 inh; Recombinant SENP8, Z-RLRGG-aminoluciferin luminescence, 60 min; inhibition, % at 12.5 µM; actives 40% (n = 6,200);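 active = mean inhibition across replicates above about 50%, limit read from the data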
SENP6 confirm = confirmation of human SENP6 protease inhibitors | AID 488915 | inhibition, % at 12.5 µM | actives 58% (n = 6,200) | shares compounds with SENP7 inh | recombinant SENP6, Z-RLRGG-aminoluciferin luminescence
SENP7 confirm = confirmation of human SENP7 protease inhibitors; shares compounds with SENP7 inh; recombinant SENP7, Z-RLRGG-aminoluciferin luminescence, 40 min; inhibition, % at 12.5 µM; actives 69% (n = 6,200)
Casp3 SENP sel = inhibits human caspase-3 in SENP selectivity test; inhibition, % at 12.5 µM; shares compounds with SENP7 inh; AID 488918; actives 60% (n = 6,200); purified caspase-3, Z-DEVD-aminoluciferin luminescence, 60 min;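 active = mean inhibition above about 50%, limit read from the data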
Target sequence (P42574 28-227 limits assumed): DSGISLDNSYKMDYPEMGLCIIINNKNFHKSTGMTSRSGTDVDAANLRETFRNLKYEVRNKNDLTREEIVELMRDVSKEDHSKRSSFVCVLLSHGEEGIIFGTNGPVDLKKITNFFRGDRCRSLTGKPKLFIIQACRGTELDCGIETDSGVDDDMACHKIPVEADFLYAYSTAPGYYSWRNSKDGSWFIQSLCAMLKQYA
SENP luc ctr = counter-screen for SENP inhibitors: luminescence interference | AID 488919 | inhibition, % at 12.5 µM | Pre-incubated SENP8/Z-RLRGG-aminoluciferin, luciferase luminescence interference | shares compounds with SENP7 inh | actives 39% (n = 6,200);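 active = mean inhibition above about 50% when retested at one dose, limit read from the data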
Numbers stand for hits; – = inactive; · = no result shown. In the library only some 3% were active in any assay of this set; here they are far more common.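 The calls were made as follows, unless noted: active = mean inhibition above about 50% in the one-dose retest (limit read from the data); inactive = the rest.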

SMILES | SENP8 block-1 | PPC-1+TRAIL kill | C8 TRAIL sens | SENP6 block | SENP8 block-2 | SENP7 inh | SENP8 conf | SENP6 confirm | SENP7 confirm | Casp3 SENP sel | SENP luc ctr
CCOC(=O)c1sc(NC(=O)C2CCC2)cc1C | – | – | – | – | – | – | · | · | · | · | ·
Cc1c(NC(=O)c2ccc(-c3cccc([N+](=O)[O-])c3)o2)c(=O)n(-c2ccccc2)n1C | – | · | – | – | – | – | · | · | · | · | ·
CCc1ccc(O)c(-c2cc(C(=O)Nc3cccnc3)[nH]n2)c1 | – | – | – | – | – | – | · | · | · | · | ·
CC(=O)NC(c1ccc(Cl)cc1)c1ccc2cccnc2c1O (stereo not drawn) | · | · | – | · | – | · | · | · | · | · | ·
NC(=O)c1cc(C(=O)Cc2ccccc2)c[nH]1 | – | · | – | – | – | – | · | · | · | · | ·
Cc1ccc(NC(=O)COC(=O)C2CCN(c3ccc(C(F)(F)F)cn3)CC2)cc1 | – | · | – | – | – | – | · | · | · | · | ·
Cc1ccc2nc(-c3ccc(NC(=O)COCC(=O)O)cc3)sc2c1 | 82 | – | – | 79 | – | 63 | 90 | 90 | 99 | 82 | 87
CCOC(=O)c1cnc(SCCc2ccccc2)nc1N | – | – | – | 58.5 | – | – | – | – | – | – | –
Cc1ccc(C)c(-c2nc3ccc(N)cc3[nH]2)c1 | – | – | – | – | – | – | · | · | · | · | ·
Cc1occc1C(=O)N/N=C/C(Br)=C\c1ccccc1 | 90.9 | – | – | 91.7 | – | 95.6 | 90.7 | 94.9 | 101.1 | 89.7 | 60.6
COc1ccc(OC)c(NC(=O)c2cnn(-c3ccccc3)c2C)c1 | – | · | – | – | – | – | · | · | · | · | ·
Cn1nccc1C(=O)N1CCN(S(=O)(=O)c2ccc(Br)s2)CC1 | – | · | – | – | – | – | · | · | · | · | ·
O=C(Nc1nc2ccccc2[nH]1)c1ccccc1O | 82 | · | 49 | 88 | – | 92 | – | 80 | 64 | 92 | –
CCOc1ccccc1C(=O)Nc1cccc(-c2ccc(N3CCOCC3)nn2)c1 | 55.4 | · | – | 78.3 | – | 70.2 | – | 67.8 | 89.2 | 62.7 | –
COc1ccc(C(=O)Nc2nc3ccccc3c(=O)[nH]2)cc1 | – | – | – | 54 | – | – | – | – | 59 | 72 | –
CCN(CC)CCOC(=O)c1ccc(NC(=O)/C=C/c2cccs2)cc1 | – | – | – | – | – | – | · | · | · | · | ·
CCc1ccc(C2=NN(S(C)(=O)=O)C(c3cccs3)C2)cc1 (stereo not drawn) | 83 | – | – | 96 | – | 92 | 90 | 90 | 99 | 90 | 86
CC1(C(=O)NS(=O)(=O)c2ccc(Cl)cc2)CCN1C(=O)c1ccco1 (stereo not drawn) | · | · | – | · | – | · | · | · | · | · | ·
Cc1nc2cc(-c3ccc(Br)cc3)[nH]n2c(=O)c1Cl | 75 | · | – | 82 | – | – | – | – | – | – | –
COCCn1c(SCC(=O)N2CCCC2)nc2c([nH]c3ccccc32)c1=O | – | · | – | – | – | – | · | · | · | · | ·
O=C(Nc1ccc2c(c1)OCO2)C(=O)c1c[nH]c2ccccc12 | – | · | – | – | – | 81.5 | – | – | 78.9 | 75.0 | –
CCCN1C=CC(=C2C(=O)c3ccccc3C2=O)C=C1 | 89.8 | – | 91.3 | 94.6 | – | 93.2 | 93.3 | 97.9 | 101.6 | 98.1 | 60.1
COc1ccc(NC(=O)c2scc(S(=O)(=O)C(C)C)c2N)cc1 | 59 | – | – | 66 | – | 86 | 68 | 66 | 89 | 82 | 68
COc1cc(NC(=O)c2cc(OC)c(OC)c(OC)c2)ccc1NC(=O)c1cccs1 | – | · | – | – | – | – | · | · | · | · | ·
COc1cc(O)c(C(=O)O)c(CCc2ccccc2)c1 | · | · | – | · | – | – | · | · | · | · | ·
SMILES | SENP8 block-1 | PPC-1+TRAIL kill | C8 TRAIL sens | SENP6 block | SENP8 block-2 | SENP7 inh | SENP8 conf | SENP6 confirm | SENP7 confirm | Casp3 SENP sel | SENP luc ctr
O=[N+]([O-])c1cc(F)cc(F)c1Nc1cc(F)cc(F)c1 | · | · | – | · | – | · | · | · | · | · | ·
Cc1cccnc1NC(=O)c1ccc2c(c1)OCO2 | – | · | – | – | – | – | · | · | · | · | ·
Cc1cc(C(=O)Nc2sc3c(c2C#N)CCCCC3)cs1 | – | – | – | 57.2 | – | 76.7 | – | – | – | – | –
COc1cccc(/C=C2\SC(=S)N(CCCC(=O)Nc3ccc(C(=O)O)cc3)C2=O)c1 | 84 | · | – | 84 | – | 81 | 67 | 76 | 62 | 58 | –
COc1ccc(NC(=O)c2cc(-c3cc(F)ccc3OC(C)C)n[nH]2)c(C)c1 | · | · | – | · | – | · | · | · | · | · | ·
O=C(/C=C/Nc1cccc(F)c1)c1ccco1 | 52 | – | – | 82 | – | 73 | – | 72 | 94 | 85 | 78
O=S(=O)(c1ccccc1)N(CC(O)CN1CCOCC1)c1ccccc1 (stereo not drawn) | 76.8 | · | – | – | – | – | – | – | – | – | –
CC(=O)c1cccc(NC(=O)C(C)OC(=O)CN2C(=O)NC(C)(C)C2=O)c1 (stereo not drawn) | – | · | – | – | – | – | · | · | · | · | ·
COC(=O)c1[nH]c2ccc(C)cc2c1NC(=O)Oc1ccccc1 | 50.9 | – | – | 81.6 | – | – | – | – | – | – | –
Cc1ccc(C(=O)Nc2nc(C)c(C)s2)o1 | 58.3 | – | – | 74.0 | – | 78.6 | – | 71.6 | 92.2 | 90.6 | 74.9
C/C(CC(C)C)=N\NS(=O)(=O)c1ccc(C)c([N+](=O)[O-])c1 | – | – | – | 85.4 | – | – | – | – | – | – | –
CCCCNC(=O)c1sc(=S)n2c1[nH]c(=O)c1ccccc12 | – | – | – | 85.1 | – | – | – | – | – | – | –
O=C(O)c1cccc(Nc2ncnc3ccccc23)c1 | 59 | – | – | 68 | – | – | 70 | 64 | 85 | – | 68
O=[N+]([O-])c1ccc(N=Nc2ccc(O)cc2O)cc1 | 96 | – | – | 97 | – | 98 | 100 | 101 | 104 | 99 | 99
Cc1ccc(C)c(OCCC(=O)OCc2csc(CC(=O)Nc3ccccc3C)n2)c1 | – | · | – | – | – | – | · | · | · | · | ·
CCCC(=O)Nc1ccc(-c2nc3cc(C)ccc3o2)cc1 | – | – | – | 71 | – | 71 | – | 50 | 74 | – | –
CN(Cc1ccc(Cl)cc1)C(=O)c1ccc2ccccc2n1 | – | · | – | – | – | – | · | · | · | · | ·
COc1cc(/C=C/c2ccc3cccc(O)c3n2)cc(OC)c1OC | – | · | – | – | – | – | · | · | · | · | ·
CN1OC[C@@H]2CN3C(=O)N(c4ccccc4)c4ccccc4[C@@H]3C[C@@H]21 | · | · | – | · | – | · | · | · | · | · | ·

High-throughput results deposited in PubChem by Sanford-Burnham Center for Chemical Genomics.
